According to the supplement of paper PMC7411054:
Counter-ions that a name gives are not always drawn.

Columns and labels:
Assay in all cases: phenotypically active (imaging signature differs from DMSO and reproducible) at any of 0.3-9 uM (binary (1 = active, 0 = inactive)); higher = active
Conditions in all cases: treatment time: 24 h
A549-ACTB-RAB5A = system: A549-ACTB-RAB5A
Procedure, shortened: (§1)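 The reporter lines, fifteen in total and built by gene editing in A549, HepG2 and WPMY1 cells, used BFP for segmentation alongside GFP and RFP/FusionRed markers. Each was treated at 0.3, 1, 3 or 9 µM for 24 h in four wells and then imaged live, with live-cell features normalised to solvent control wells. Deviation meant ≥3 of 4 wells beyond the 95th percentile of control Euclidean distances; reproducibility meant a median replicate Pearson correlation above the 95th percentile of non-replicates. Only conditions meeting both were scored as phenotypically active.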

A549-CANX-COX4 = system: A549-CANX-COX4
Procedure, shortened: as §1

A549-GM130-SQSTM1 = system: A549-GM130-SQSTM1
Procedure, shortened: as §1

A549-TP53BP1-CLTA = system: A549-TP53BP1-CLTA
Procedure, shortened: as §1

A549-TUBA1B-RELA = system: A549-TUBA1B-RELA
Procedure, shortened: as §1

HepG2-ACTB-RAB5A = system: HepG2-ACTB-RAB5A
Procedure, shortened: as §1

HepG2-CANX-COX4 = system: HepG2-CANX-COX4
Procedure, shortened: as §1

HepG2-GM130-SQSTM1 = system: HepG2-GM130-SQSTM1
Procedure, shortened: as §1

HepG2-TP53BP1-CLTA = system: HepG2-TP53BP1-CLTA
Procedure, shortened: as §1

HepG2-TUBA1B-RELA = system: HepG2-TUBA1B-RELA
Procedure, shortened: as §1

WPMY1-ACTB-RAB5A = system: WPMY1-ACTB-RAB5A
Procedure, shortened: as §1

WPMY1-CANX-COX4 = system: WPMY1-CANX-COX4
Procedure, shortened: as §1

WPMY1-GM130-SQSTM1 = system: WPMY1-GM130-SQSTM1
Procedure, shortened: as §1

WPMY1-TP53BP1-CLTA = system: WPMY1-TP53BP1-CLTA
Procedure, shortened: as §1

WPMY1-TUBA1B-RELA = system: WPMY1-TUBA1B-RELA
Procedure, shortened: as §1

Measured: phenotypically active

N[C@@H](C(=O)O)c1ccc(C(=O)O)c(C(=O)O)c1
inactive: A549-ACTB-RAB5A 0 | A549-CANX-COX4 0 | A549-GM130-SQSTM1 0 | A549-TP53BP1-CLTA 0 | A549-TUBA1B-RELA 0 | HepG2-ACTB-RAB5A 0 | HepG2-CANX-COX4 0 | HepG2-GM130-SQSTM1 0 | HepG2-TP53BP1-CLTA 0 | HepG2-TUBA1B-RELA 0 | WPMY1-ACTB-RAB5A 0 | WPMY1-CANX-COX4 0 | WPMY1-GM130-SQSTM1 0 | WPMY1-TP53BP1-CLTA 0 | WPMY1-TUBA1B-RELA 0

Cc1ccc(OCCSc2ncccn2)c(Br)c1 [ZLN 024 hydrochloride]
inactive: A549-ACTB-RAB5A 0 | A549-CANX-COX4 0 | A549-GM130-SQSTM1 0 | A549-TP53BP1-CLTA 0 | A549-TUBA1B-RELA 0 | HepG2-ACTB-RAB5A 0 | HepG2-CANX-COX4 0 | HepG2-GM130-SQSTM1 0 | HepG2-TP53BP1-CLTA 0 | HepG2-TUBA1B-RELA 0 | WPMY1-ACTB-RAB5A 0 | WPMY1-CANX-COX4 0 | WPMY1-GM130-SQSTM1 0 | WPMY1-TP53BP1-CLTA 0 | WPMY1-TUBA1B-RELA 0

CCOC(=O)Nc1ccc2c(c1)N(C(=O)CCN1CCOCC1)c1ccccc1S2 [moracizine]
inactive: A549-ACTB-RAB5A 0 | A549-CANX-COX4 0 | A549-GM130-SQSTM1 0 | A549-TP53BP1-CLTA 0 | A549-TUBA1B-RELA 0 | HepG2-ACTB-RAB5A 0 | HepG2-CANX-COX4 0 | HepG2-GM130-SQSTM1 0 | HepG2-TP53BP1-CLTA 0 | HepG2-TUBA1B-RELA 0 | WPMY1-ACTB-RAB5A 0 | WPMY1-CANX-COX4 0 | WPMY1-GM130-SQSTM1 0 | WPMY1-TP53BP1-CLTA 0 | WPMY1-TUBA1B-RELA 0

Cc1ccc(Cl)c(Nc2ccccc2C(=O)O)c1Cl [meclofenamic-acid]
inactive: A549-ACTB-RAB5A 0 | A549-CANX-COX4 0 | A549-GM130-SQSTM1 0 | A549-TP53BP1-CLTA 0 | A549-TUBA1B-RELA 0 | HepG2-ACTB-RAB5A 0 | HepG2-CANX-COX4 0 | HepG2-GM130-SQSTM1 0 | HepG2-TP53BP1-CLTA 0 | HepG2-TUBA1B-RELA 0 | WPMY1-ACTB-RAB5A 0 | WPMY1-CANX-COX4 0 | WPMY1-GM130-SQSTM1 0 | WPMY1-TP53BP1-CLTA 0 | WPMY1-TUBA1B-RELA 0

CC(Oc1ccc(O)cc1)(P(=O)(O)O)P(=O)(O)O
inactive: A549-ACTB-RAB5A 0 | A549-CANX-COX4 0 | A549-GM130-SQSTM1 0 | A549-TP53BP1-CLTA 0 | A549-TUBA1B-RELA 0 | HepG2-ACTB-RAB5A 0 | HepG2-CANX-COX4 0 | HepG2-GM130-SQSTM1 0 | HepG2-TP53BP1-CLTA 0 | HepG2-TUBA1B-RELA 0 | WPMY1-ACTB-RAB5A 0 | WPMY1-CANX-COX4 0 | WPMY1-GM130-SQSTM1 0 | WPMY1-TP53BP1-CLTA 0 | WPMY1-TUBA1B-RELA 0

CCCCCN(C)CCC(O)(P(=O)(O)O)P(=O)(O)O [ibandronate]
inactive: A549-ACTB-RAB5A 0 | A549-CANX-COX4 0 | A549-GM130-SQSTM1 0 | A549-TP53BP1-CLTA 0 | A549-TUBA1B-RELA 0 | HepG2-ACTB-RAB5A 0 | HepG2-CANX-COX4 0 | HepG2-GM130-SQSTM1 0 | HepG2-TP53BP1-CLTA 0 | HepG2-TUBA1B-RELA 0 | WPMY1-ACTB-RAB5A 0 | WPMY1-CANX-COX4 0 | WPMY1-GM130-SQSTM1 0 | WPMY1-TP53BP1-CLTA 0 | WPMY1-TUBA1B-RELA 0

CCN(Cc1ccncc1)C(=O)C(CO)c1ccccc1 (stereo not given) [tropicamide]
inactive: A549-ACTB-RAB5A 0 | A549-CANX-COX4 0 | A549-GM130-SQSTM1 0 | A549-TP53BP1-CLTA 0 | A549-TUBA1B-RELA 0 | HepG2-ACTB-RAB5A 0 | HepG2-CANX-COX4 0 | HepG2-GM130-SQSTM1 0 | HepG2-TP53BP1-CLTA 0 | HepG2-TUBA1B-RELA 0 | WPMY1-ACTB-RAB5A 0 | WPMY1-CANX-COX4 0 | WPMY1-GM130-SQSTM1 0 | WPMY1-TP53BP1-CLTA 0 | WPMY1-TUBA1B-RELA 0

O=C1NC(=O)/C(=C\c2cccc(C(F)(F)F)c2)S1
inactive: A549-ACTB-RAB5A 0 | A549-CANX-COX4 0 | A549-GM130-SQSTM1 0 | A549-TP53BP1-CLTA 0 | A549-TUBA1B-RELA 0 | HepG2-ACTB-RAB5A 0 | HepG2-CANX-COX4 0 | HepG2-GM130-SQSTM1 0 | HepG2-TP53BP1-CLTA 0 | HepG2-TUBA1B-RELA 0 | WPMY1-ACTB-RAB5A 0 | WPMY1-CANX-COX4 0 | WPMY1-GM130-SQSTM1 0 | WPMY1-TP53BP1-CLTA 0 | WPMY1-TUBA1B-RELA 0

CN(C)C(=N)NC(=N)N [Metformin hydrochloride]
inactive: A549-ACTB-RAB5A 0 | A549-CANX-COX4 0 | A549-GM130-SQSTM1 0 | A549-TP53BP1-CLTA 0 | A549-TUBA1B-RELA 0 | HepG2-ACTB-RAB5A 0 | HepG2-CANX-COX4 0 | HepG2-GM130-SQSTM1 0 | HepG2-TP53BP1-CLTA 0 | HepG2-TUBA1B-RELA 0 | WPMY1-ACTB-RAB5A 0 | WPMY1-CANX-COX4 0 | WPMY1-GM130-SQSTM1 0 | WPMY1-TP53BP1-CLTA 0 | WPMY1-TUBA1B-RELA 0

C[C@H]1[C@H](C)CC[C@]2(C(=O)O)CC[C@]3(C)C(=CC[C@@H]4[C@@]5(C)CC[C@H](O)C(C)(C)[C@@H]5CC[C@]43C)[C@H]12 [Ursolic acid]
inactive: A549-ACTB-RAB5A 0 | A549-CANX-COX4 0 | A549-GM130-SQSTM1 0 | A549-TP53BP1-CLTA 0 | A549-TUBA1B-RELA 0 | HepG2-ACTB-RAB5A 0 | HepG2-CANX-COX4 0 | HepG2-GM130-SQSTM1 0 | HepG2-TP53BP1-CLTA 0 | HepG2-TUBA1B-RELA 0 | WPMY1-ACTB-RAB5A 0 | WPMY1-CANX-COX4 0 | WPMY1-GM130-SQSTM1 0 | WPMY1-TP53BP1-CLTA 0 | WPMY1-TUBA1B-RELA 0

CN(C)CCc1c[nH]c2ccc(Cn3cncn3)cc12 [rizatriptan]
inactive: A549-ACTB-RAB5A 0 | A549-CANX-COX4 0 | A549-GM130-SQSTM1 0 | A549-TP53BP1-CLTA 0 | A549-TUBA1B-RELA 0 | HepG2-ACTB-RAB5A 0 | HepG2-CANX-COX4 0 | HepG2-GM130-SQSTM1 0 | HepG2-TP53BP1-CLTA 0 | HepG2-TUBA1B-RELA 0 | WPMY1-ACTB-RAB5A 0 | WPMY1-CANX-COX4 0 | WPMY1-GM130-SQSTM1 0 | WPMY1-TP53BP1-CLTA 0 | WPMY1-TUBA1B-RELA 0
